# FMDV antiviral – blocks foot and mouth disease virus; FMDV antiviral cell-based qHTS; Potency, µM (doses to about 57.9 µM), for inactives: at the highest dose activity change, negative = inhibition, hits mostly inhibitors; 410,000 compounds, 1.2% hits; AID 1159524; calls by dose curve; tested in HEK293T cells; note: read-out not given here; nearly all actives have a fitted effect of over 45% in size
# Sm TGR inh – blocks Schistosoma mansoni thioredoxin glutathione reductase; Q962Y6; purified TGR, DTNB reduction, TNB absorbance 405 nm; Potency, µM (doses to about 114 µM), inactives show top-dose activity change, negative = inhibition, hits mostly inhibitors; 360,000 compounds, 3% hits; AID 485364; note: nearly all actives have a fitted effect of over 60% in size
#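 Kinetic colorimetric format: TGR-catalysed, NADPH-driven DTNB reduction monitored via TNB absorbance. Enzyme dispensed at 20 nM; compound exposure 15 min at room temperature before reaction start.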
# LASV entry inh – Lassa virus entry inhibition | Lassa virus pseudotype entry inhibition, cell reporter | Potency, µM (highest dose often 37.9 µM), for inactives: at the highest dose activity change, negative = inhibition, hits mostly inhibitors | 300,000 compounds, 1.2% hits | AID 540256; calls by dose curve; tested in HEK293 cells; note: nearly all actives have a fitted effect of over 50% in size
# Marburg entry inh – inhibitors of Marburg virus binding or cell entry; Marburg virus pseudotyped entry inhibition, cell reporter; Potency, µM (highest dose often 37.8 µM), for inactives: at the top dose activity change, negative = inhibition, hits mostly inhibitors; 300,000 compounds, 1.8% hits; calls by dose curve; tested in HEK293 cells
# RE007 growth inh – less growth of the S. pombe RE007 Vpr strain | S. pombe RE007 Vpr strain, BacTiter-Glo ATP luminescence, 24 h | Potency, µM (titrated, usually from 92.2 µM), inactives show top-dose activity change, negative = less growth, actives largely listed as inhibitors | 360,000 compounds, 0.21% hits | AID 651644; active = well fitted falling curve with a large enough effect; inconclusive = small, poorly fitted or top-dose-only effect; inactive = no such curve, though single readings can be large or run the other way; note: nearly all actives have a fitted effect of over 50% in size
#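 Fission yeast RE007 carrying one integrated HIV-1 vpr copy, seeded at OD 0.01 in PMG+AL medium with 23 nL pinned compound. Grown 24 h at 30 degrees; viability read by BacTiter-Glo luminescence after 5 min.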
# HCV inhibitor – HCV inhibition. 340,000 compounds, 3.4% hits. Huh7.5.1 HCVcc-Cre infection, luciferase reporter, 44 h. Potency, µM (highest dose often 41.8 µM), without a hit: top-dose activity change, negative = inhibition, most hits filed as inhibitors
#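 Cells seeded at 1,000/well and cultured 4 h, then compounds added followed by HCVcc-Cre virus (~0.5 moi). After 44 h further culture, luciferase substrate was added, plates held 15 min at room temperature, and luminescence read for 15 sec.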
# * marks the source's active call; other numbers are inactive results; ? = inconclusive; / = no result shown; [ ] = dose if it differs, or a comment. An excerpt weighted towards active compounds, which were near 7.2% of everything screened. Unless noted, calls come from the whole dose curve; as a rule, active = well fitted curve in the direction sought with a large enough effect; inconclusive = small, poorly fitted or top-dose-only effect, or another doubt; inactive = no such curve, though single readings can be large; an effect the other way counts as inactive or inconclusive. % is set by controls: 0 for no effect and ±100 for the full control effect; potency is the fitted concentration of half-maximal effect.
SMILES,FMDV antiviral,Sm TGR inh,LASV entry inh,Marburg entry inh,RE007 growth inh,HCV inhibitor
C=CCSc1nnc(NC(=O)c2cn(CC)c3nc(C)ccc3c2=O)s1,-7%,50µM*,8%,?,1%,-26%
Oc1cccc(N2Cc3ccccc3C2)c1,29%,10µM*,/,/,-4%,-10%
COc1cc(OC)c(NC(=O)Nc2c(C)n(C)n(-c3ccccc3)c2=O)cc1Cl,-10%,4%,-7%[46.1 µM],-14%[46.1 µM],/,/
COC(=O)N1CCC2(CCN(Cc3cc(C(F)(F)F)cc(C(F)(F)F)c3)CC2)CC1,-19%,/,/,/,/,/
CCOC(=O)C(=O)NCC(c1ccco1)S(=O)(=O)c1cccs1 (configuration not stated),-3%,2.5µM*,7%,-12%[46.1 µM],4%,-9%
CCN(CC)C(=O)c1cccc(-c2csc(C(C)(O)c3ccc(F)c(F)c3)n2)c1 (configuration not stated),25µM*,/,/,/,6%,/
CCOC(=O)N/N=C/c1c(C)c(C(=O)c2ccc(F)cc2)n2ccccc12,14%,-4%,0%,8%[46.1 µM],0%,20%
N#CC(C#N)=C1c2cc(S(=O)(=O)NCCO)ccc2-c2ccc(S(=O)(=O)NCCO)cc21,-17%,4.5µM*,/,/,1%,11%
O=c1[nH]c(=S)n(C2CC2)c(O)c1/C=N/Nc1ccccc1,35%,20µM*,?,28%,164%,11%
CC(=O)C1=C(C)NC(SCC(=O)c2ccc(C)cc2)=C(C#N)C1c1ccco1 (configuration not stated),/,?,/,/,/,7.1µM*
Cc1cccc(CNc2ncnc3ccc(-c4ccc5c(ccn5C)c4)cc23)c1,/,-1%,/,/,/,/
Cc1ccc(-c2nc3ccc([N+](=O)[O-])cc3[nH]2)cc1,-45%,-3%,/,/,-18%,?
CC1(C)CC(=O)C(C(C#Cc2ccccc2)C2=C(O)CC(C)(C)CC2=O)=C(O)C1,9%,4µM*,-11%,?,-21%,-15%
CCOC(=O)[C@@H](C#N)[C@@H](Cc1ccccc1)c1ccco1,/,/,/,1%,/,/
O=c1c2cc(C(F)(F)F)ccc2sn1-c1ccccc1,?,/,/,/,8.9µM*,/
O=C1CC(N2CCOCC2)C(=O)N1c1ccccc1Cl (configuration not stated),-9%,50µM*,9%,0%,-25%,10%
CCCCNS(=O)(=O)c1ccc(OCC(=O)N2CCN(Cc3ccc4c(c3)OCO4)CC2)cc1,-21%,5%,/,/,6%,3.2µM*
O=C(c1cccc(F)c1)N1CCC2(CCN(Cc3cc(C(F)(F)F)cc(C(F)(F)F)c3)CC2)CC1,-15%,/,/,/,/,/
Cc1cc(C)cc(Nc2cc(C(=O)NCc3ccccc3)c3ccccc3n2)c1,12%,35µM*,-1%[46.1 µM],?,/,/
CC(C)N1C(=O)/C(=C\c2nc3ccccc3c(=O)[nH]2)c2ccccc21,40µM*,2%,?,?,6%,?
C#CCOc1ccc(Br)cc1C(c1c(C)[nH][nH]c1=O)c1c(C)[nH][nH]c1=O,-6%,45µM*,/,/,-8%,2%
CCN(CC)S(=O)(=O)c1cc(-c2nnc(Nc3ccc(OC)c(C(N)=O)c3)c3ccccc23)ccc1C,?,4%,?,/,/,/
N#C/C(=C\c1cccnc1)C(=O)Nc1cccc2ccccc12,25µM*,-20%,12%,?,32µM*,32%
O=C(CSc1nnc(-c2ccccc2)n1Cc1ccco1)Nc1ccc2c(c1)OCCO2,11%,35µM*,4%,7%,15%,-12%
CCOc1cc(/C=N/NC(=O)c2ccc(O)cc2)ccc1Oc1nc(Cl)ncc1F,-25%,11%,/,/,-9%,-21%
SMILES,FMDV antiviral,Sm TGR inh,LASV entry inh,Marburg entry inh,RE007 growth inh,HCV inhibitor
CCC(=O)N1CCc2cc(S(=O)(=O)N(C)c3cccc(C)c3)ccc21,-26%,3%,10%[46.1 µM],3%[46.1 µM],/,/
CC[n+]1c(/C=C2/C=C(C)CC(C)(C)C2)sc2ccc(OC)cc21,20µM*,18µM*,?,?,?,?
CCOC(=O)c1cc2c(=O)n3ccccc3nc2n(C(C)C)c1=NC(=O)c1ccco1,13%,-12%,-27%,?,-4%,-18%
CNC(=O)/C(C#N)=C/c1cccc(Oc2ccccc2)c1,-16%,-5%,-21%,-2%[46.1 µM],18µM*,9%
Cc1ccc(-c2cc(C(F)F)nc(NCc3cccs3)n2)cc1,-5%,1%,?,5%,-2%,?
COc1cccc(Cn2c(=O)c(CCc3ccccc3)nc3cncnc32)c1,-1%,/,/,/,/,/
Cc1ccc(/C(N)=N/OC(=O)N2CCOCC2)cc1,/,19%,?,15µM*,-1%,?
C(=N\Nc1nccc(-c2cccnc2)n1)/c1ccccc1,0%,3%,/,/,-15%,13%
CCOc1ccccc1NC(=O)C1=C(C)Nc2ncnn2C1c1sccc1C (configuration not stated),-9%,-3%,?,/,/,/
COc1cc2c(cc1NC(=O)COC(=O)c1ccc(C(C)(C)C)cc1)oc1ccccc12,-2%,-6%,8%,17%[46.1 µM],1%,9%
Cc1ccc2oc(-c3cccc(NC(=S)NC(=O)/C=C/c4ccco4)c3)nc2c1,?,-26%,?,?,2%,-7%
Cc1c(C)n(CCN(C)C)c2ccc(C(=O)OCCN(C)C)cc12,-16%,-2%,/,/,-1%,11µM*
CCn1c(SCC(=O)NCCc2ccccc2)nc2sc3c(c2c1=O)CCN(C)C3,-9%,-3%,3%,25%,-20%,?
Cc1ccc(-c2csc(NC(=O)C[n+]3cc(-c4ccc(C)cc4)n4c3CCC4)n2)cc1,0%,-5%,7%,10%,19%,3.5µM*
O=C(c1ccco1)N1CCN(C(=O)C2CCN(S(=O)(=O)c3cnc[nH]3)CC2)CC1,13%,-9%,-14%,-9%,3%,32µM*
O=C1NCCOC(=O)[C@H](Cc2ccc(F)cc2)C/C=C\C[C@H]1CC(=O)N(CCO)Cc1ccccc1,?,/,/,/,-5%,?
COc1ccc(CCNC(=O)C(=O)NCC(c2ccco2)S(=O)(=O)c2cccs2)cc1 (configuration not stated),-5%,32µM*,?,/,/,/
COc1ccc(/C=C(\C#N)C(=O)NCCc2ccccc2)cc1OCc1ccccc1,-19%,-16%,?,11µM*,-7%,?
